Source: PubChem (several laboratories)
GDH-TPI counter: counter-screen for M. tuberculosis FBA inhibitors: GDH-TPI coupled enzymes. inhibition, % at 4.8 µM. 360,000 tested, 1.2% active. GDH-TPI coupled enzyme counterscreen, NADH absorbance. AID 588335; in the data active = inhibition above about 30%;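 also: 0% = DMSO wells and 100% = wells lacking the enzyme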
Anthrax LF inh2: inhibitors of Bacillus anthracis lethal factor protease. inhibition, % at 10 µM. multiplex microsphere protease cleavage assay, LF. 360,000 tested, 0.12% active. P15917; also: plate controls were buffer without enzyme for full effect and enzyme alone for no effect
Target sequence (P15917 whole entry, looked up): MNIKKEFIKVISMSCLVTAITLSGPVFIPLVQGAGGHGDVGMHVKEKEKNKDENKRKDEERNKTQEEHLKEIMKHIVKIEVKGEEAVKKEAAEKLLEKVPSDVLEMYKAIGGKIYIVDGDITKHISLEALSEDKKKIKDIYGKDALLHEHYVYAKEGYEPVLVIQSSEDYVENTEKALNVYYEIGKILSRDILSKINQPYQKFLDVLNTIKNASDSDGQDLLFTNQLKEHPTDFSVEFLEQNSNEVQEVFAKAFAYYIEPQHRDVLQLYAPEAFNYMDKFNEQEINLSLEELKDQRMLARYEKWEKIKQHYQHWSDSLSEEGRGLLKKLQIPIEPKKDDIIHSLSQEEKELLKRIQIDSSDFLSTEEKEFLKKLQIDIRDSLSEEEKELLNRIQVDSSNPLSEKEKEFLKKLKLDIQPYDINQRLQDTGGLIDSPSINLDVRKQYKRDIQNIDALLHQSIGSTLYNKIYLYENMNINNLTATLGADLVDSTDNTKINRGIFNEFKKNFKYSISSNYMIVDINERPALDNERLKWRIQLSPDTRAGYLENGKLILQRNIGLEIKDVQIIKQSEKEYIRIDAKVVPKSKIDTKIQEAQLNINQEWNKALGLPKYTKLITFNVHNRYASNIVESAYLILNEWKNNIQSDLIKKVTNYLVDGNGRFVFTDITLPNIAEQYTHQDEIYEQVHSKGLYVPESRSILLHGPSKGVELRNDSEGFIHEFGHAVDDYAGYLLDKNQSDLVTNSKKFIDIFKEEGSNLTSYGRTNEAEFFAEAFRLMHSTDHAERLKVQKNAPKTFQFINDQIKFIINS
BoNT F protease: BoNT F light chain protease inhibition; Multiplex microsphere protease cleavage assay, flow cytometry; inhibition, % at 10 µM; 360,000 tested, 0.22% active; in the data active = inhibition above about 35%, passing the limit was not always enough; inconclusive = no clear call, values can overlap the other calls; also: plate controls were buffer without enzyme for full effect and enzyme alone for no effect
Bead autofluor: flagged as autofluorescent in microsphere protease counterscreen; compound autofluorescence counterscreen, microsphere flow cytometry; stronger effect = higher value; fluorescence intensity (test concentration not listed); 360,000 tested, 3.1% active; AID 624483; in the data active = fluorescence intensity above about 16000; inconclusive = no clear call, values can overlap the other calls
FBA Mtb inh: Mtb fructose-bisphosphate aldolase inhibition | P9WQA3 | purified M. tuberculosis FBA, fluorescence read-out | inhibition, % at 1 µM | 360,000 tested, 2.3% active; in the data active = inhibition above about 27%;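 also: 0% = vehicle and 100% = reference inhibitor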
BoNT A protease: blocks Botulinum neurotoxin A light chain protease | multiplex microsphere protease substrate cleavage, flow cytometry | inhibition, % at 10 µM | 360,000 tested, 0.17% active; also: plate controls were buffer without enzyme for full effect and enzyme alone for no effect
Numbers without * were called inactive; ? = inconclusive; . = not tested or not shown; + = active, no number. Rows were chosen to be rich in hits. Some 6.6% of all compounds tested hit in one or more screens of this group. Rule as the data show it, unless noted: active = inhibition above about 30%; inconclusive = no clear call, values can overlap the other calls; inactive = below that.

SMILES | GDH-TPI counter | Anthrax LF inh2 | BoNT F protease | Bead autofluor | FBA Mtb inh | BoNT A protease
O=C1/C(=C/C=C/c2ccccc2)Oc2c1ccc(O)c2CN1CCN(CCO)CC1 | 19 | 0 | 4 | 4760 | -3 | 1
COc1cc(C(=O)N2CCC(NC(=O)C(Cc3ccc(C(C)C)cc3)NC(C)=O)CC2)cc(OC)c1OC (stereo unspecified) | 3 | -2 | -24 | 4399 | -3 | 0
COc1cccc(-c2cc(C(F)(F)F)nc(-n3cc(C)cn3)n2)c1 | 6 | -1 | -12 | 4918 | -1 | -2
C=CCn1c(Cc2cccs2)nnc1SCC(=O)Nc1ccc(OC)cc1 | 8 | -2 | 0 | 16196* | 1 | 0
O=C(CSc1ccccn1)N1CCN(c2ccccc2)CC1 | -1 | -2 | -2 | 16913* | 4 | -3
CCOC(=O)C1=C(C)NC(=O)NC1c1ccsc1 (stereo unspecified) | 1 | -9 | -3 | 3266 | -2 | 0
CCOc1ccc(N(CC(=O)Nc2ccc(OC)cc2)C2=NC3CS(=O)(=O)CC3S2)cc1 (stereo unspecified) | -14 | 2 | -4 | 7780 | -4 | -1
Cn1c(N)c(C(=O)Nc2c(Cl)cccc2Cl)sc1=S | 14 | -3 | ? | 4484 | 2 | ?
CC1(C2CC2)NC(=O)N(CC(=O)Nc2ccc(F)cc2F)C1=O (stereo unspecified) | 2 | -7 | -8 | 9572 | 0 | -3
CCOC(=O)CSc1nnc(-c2nnc(SCC(=O)OCC)n2CC)n1CC | -13 | 5 | 14 | 16806* | 3 | 11
COc1cccc(-c2nc3ccccc3s2)c1O | -3 | -5 | -5 | 4302 | 6 | 0
Nc1cc(=O)[nH]c(=S)n1-c1cccc(C(F)(F)F)c1 | 4 | -5 | -2 | 16135* | 3 | 0
Cc1ccc2oc3nc(C)c(C(=O)Nc4cccc(C(F)(F)F)c4)cc3c(=O)c2c1 | 15 | -3 | 2 | 22965* | 2 | ?
CS(=O)(=O)c1ccc(Cl)c(NC(=O)c2ccc(-n3cncn3)c([N+](=O)[O-])c2)c1 | 15 | 0 | -7 | 3072 | 1 | 0
OCCSc1c(F)c(SCCO)c(SCCO)c(F)c1SCCO | 6 | 0 | 2 | 23508* | 6 | 0
CC[n+]1ccccc1/C=C1\Sc2ccc(C)cc2N1C | 7 | -13 | -6 | 3305 | -1 | 3
Cc1cc(C)n2c(SCc3ccc(C#N)cc3)nnc2n1 | 5 | -2 | 3 | 22207* | 3 | 1
COc1ccc(N(CC(=O)NCCSC2CCCCC2)S(C)(=O)=O)c(OC)c1 | 14 | -1 | -10 | 18476* | 0 | ?
Cc1c(Cl)cccc1NC(=O)Cn1cccc1 | -6 | -3 | -3 | 23242* | -3 | 1
Nc1nc(-c2ccccc2)c(-c2ccccc2)n1N | 0 | 8 | 14 | 3550 | 3 | 11
Cc1ccc(NC(=O)c2ccc(S(=O)(=O)N3CCC(C)CC3)cc2)cc1 | -8 | 0 | -4 | 20894* | -1 | -3
CCOC(=O)c1c(-n2c(C)cc(C=O)c2C)sc2c1CCCC2 | 2 | -4 | 0 | 22089* | 1 | 0
COc1ccc(-c2oc(NC(=O)CSc3ncn[nH]3)c(C#N)c2-c2ccc(OC)cc2)cc1 | 16 | -8 | -4 | 22915* | 1 | -2
O=C(Cc1nc2ccccc2[nH]1)c1ccc(Br)cc1 | 32* | -4 | -10 | 5239 | 2 | 1
Cn1c(=O)c2c(nc(N3CCNCC3)n2Cc2ccccc2Cl)n(C)c1=O | 4 | -1 | -2 | 2687 | 2 | 0
SMILES | GDH-TPI counter | Anthrax LF inh2 | BoNT F protease | Bead autofluor | FBA Mtb inh | BoNT A protease
CCN(Cc1ccccc1)C(=O)CCS(=O)(=O)c1cc2c(cc1Cl)NC(=O)CO2 | 1 | -4 | -2 | 5906 | 0 | 0
BrC(=C\c1ccccc1)/C=N/Nc1ccc2nncn2n1 | 32* | 10 | ? | 4136 | -1 | -2
Cn1c(=O)c2[nH]c(-c3cccnc3)nc2n(C)c1=O | 24 | -2 | 0 | 21912* | 3 | 1
CC(C)c1nc(NCCO)c2nnn(Cc3ccccc3)c2n1 | -2 | -6 | 0 | 3905 | -3 | 0
COc1ccc(-c2c(C)nn3c(N4CCC(C(=O)NCCN(C)C)CC4)cc(C)nc23)cc1OC | 8 | -2 | -2 | 23368* | -1 | -2
CS(=O)(=O)c1ccc2nc(NC(=O)c3cc4ccccc4o3)sc2c1 | 47* | 1 | -12 | 3356 | 5 | 0
CCc1ccc2c(CN3CCN(Cc4ccccc4)CC3)cc(=O)oc2c1 | 5 | -8 | 0 | 3157 | 2 | -1
COC(=O)c1sc(N)c(C(=O)OC)c1COC(=O)C1CC(=O)N(Cc2ccco2)C1 (stereo unspecified) | 20 | 0 | 1 | 21636* | 2 | 2
Cn1c(N)c(C(=O)CSc2nnc(-c3c[nH]c4ccccc34)n2C2CC2)c(=O)[nH]c1=O | 2 | 5 | ? | 4819 | -2 | 3
Cc1ccc(S(=O)(=O)Cc2ccc(C(=O)NCCCN3CCCC3=O)o2)cc1 | -2 | -2 | -2 | 20958* | 4 | -1
Cc1cc(OC(C)C(=O)N/N=C/CC(C)c2ccccc2)ccc1Cl (stereo unspecified) | -1 | -3 | 7 | 3232 | 1 | 0
Cc1ccc2cc(CN(CC3CCCO3)S(=O)(=O)c3ccccc3)c3nnnn3c2c1 (stereo unspecified) | -5 | -6 | 10 | 17821* | -2 | 10
COc1ccc(CCNC(=O)C2CCN(Cc3nc(-c4cccc(Cl)c4)oc3C)CC2)cc1OC | -2 | -3 | -4 | 6376 | -1 | -1
Clc1ccc2c(c1)C1OCCC1C(c1ccco1)N2 (stereo unspecified) | 10 | 0 | 0 | 4565 | 69* | 0
O=C1C(=O)N(CCCn2ccnc2)C(c2cccnc2)/C1=C(/O)c1ccc(F)cc1 (stereo unspecified) | -1 | 2 | -1 | 23173* | 3 | 0
O=S(=O)(NCC1CCCO1)c1ccc(Cl)c(C(F)(F)F)c1 (stereo unspecified) | 4 | -1 | 4 | 21968* | -2 | ?
O=c1cc(CN2CCN(Cc3ccccc3)CC2)c2ccc(O)c(O)c2o1 | 12 | -6 | -20 | 3662 | 5 | 1
Fc1ccc(-c2nc3nc4ccccc4nc3n2Cc2ccco2)cc1 | 40* | -3 | 10 | 5072 | -3 | 0
Nc1ccccc1/C=C/c1ccccc1N | 27 | -1 | -2 | 2952 | 146* | 0
C#Cc1ccc(NC(=O)C2(C)CCN2C(=O)Cc2ccc(C(C)C)cc2)cc1 (stereo unspecified) | 2 | -2 | -5 | 3879 | -1 | 0
Cc1cc(=O)[nH]c(SCC(=O)N2CCc3ccccc3C2)n1 | -4 | 0 | 0 | 20691* | 0 | 0
O=C(c1cc2cc(Br)ccc2oc1=O)N1CCN(c2ccccn2)CC1 | 16 | -3 | 0 | 16477* | -2 | 0
Cc1cc(N2CCN(C)CC2)nc2ccc(NC(=O)CCC(=O)NCCc3ccc(Cl)cc3)cc12 | 17 | 0 | 9 | 3243 | 8 | -3
CC(=O)Nc1ccc(N(C(=O)CNC(=O)c2cccs2)C(C(=O)NCC2CCCO2)c2ccccc2)cc1 (stereo unspecified) | -12 | 19 | 20 | 3484 | 1 | -2
CCOc1ccc(N=Cc2ccccc2O)cc1 | 3 | -5 | -4 | 3512 | -4 | 0
COc1cc(C)c2c(c1OC)C(=O)CC2 | -1 | -1 | 7 | 3925 | 3 | 1
CCc1cccc2c(C(=O)CSc3nnc(C4CC4)o3)c[nH]c12 | 3 | 0 | 6 | 5059 | -2 | 3
